Consider 21 molecules from PubChem BioAssay.

Assay [1] is described as follows: antimalarial activity against Dd2 strain (AID 2302;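 active = growth inhibition above 50% at the single 2 µM test dose, taken to imply half-maximal potency below 2 µM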;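 note: 0% = DMSO untreated growth and 100% = chloroquine plus artemisinin killed control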). The following applies: P. falciparum Dd2 in RBCs, LDH growth readout, 72 h; at 2 µM; hits give high values.
Assay [2] in a line: HepG2 cytotoxicity, primary screen, cytotoxicity control for P. falciparum antimalarial project, cell-based, ATP luminescence (AID 2303;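 active = inhibition above 50%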;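 note: 0% = DMSO wells and 100% = digitonin-killed cells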). To be noted: HepG2 viability, 24-48 h, at 10 µM, hits give high values.
Assay [3] concerns the target L-lactate dehydrogenase (Plasmodium falciparum (isolate CDC / Honduras)) (UniProt Q27743). Briefly: PfLDH activity inhibition – cell lysate, 3D7 strain, counter-screen for P. falciparum growth inhibition project (AID 2304).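 Note: 0% = vehicle and 100% = reference inhibitor.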 To be noted: P. falciparum 3D7 crude extract, LDH APAD/NBT absorbance; at 2 µM; hits give high values.
Assay [4] can be described thus: inhibition of 3D7 malaria parasite growth – strain 3D7 (AID 2306).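 Note: 0% = DMSO wells and 100% = chloroquine plus artemisinin control wells.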 The following applies: P. falciparum 3D7 erythrocytic growth, LDH absorbance, 72 h; at 2 µM; hits give high values.
Assay [5] concerns the target Plasmodium falciparum protein kinase 6 (PK6, PF3D7_1337100) (UniProt Q8IDW1). The experiment in a line: PfPK6 kinase inhibitors, biochemical, TCAMS library (AID 1159586). The following applies: recombinant PfPK6, Kinase-Glo ATP depletion luminescence. On the technique in general: In Kinase-Glo more light means more ATP remaining.
Assay [6] addresses Protein kinase 7 (PK7), Plasmodium falciparum 3D7 (PF3D7_0213400) (UniProt Q7YTF7). Briefly: inhibition of Plasmodium PK7 catalytic activity – biochemical, TCAMS antimalarial set, Kinase-Glo luminescence (AID 1159587). The following applies: recombinant PfPK7, Kinase-Glo ATP depletion luminescence.
In assay [7] the target is Calcium-dependent protein kinase 4 (Plasmodium falciparum (isolate 3D7)) (UniProt Q8IBS5). The experiment in a line: PfCDPK4 kinase inhibitors, biochemical, TCAMS library (AID 1159588; cut-off not given, nearly all actives have IC50 up to about 0.91 µM). To be noted: recombinant PfCDPK4, Kinase-Glo ATP depletion luminescence.
The target in assay [8] is Calcium-dependent protein kinase 1 (Plasmodium falciparum (isolate 3D7)) (UniProt P62344). The experiment in a line: PfCDPK1 kinase inhibitors, biochemical, TCAMS library (AID 1159585; cut-off not given, nearly all actives have IC50 up to about 0.98 µM;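 note: inhibitors leave more ATP so luminescence rises with inhibition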). The following applies: recombinant PfCDPK1, Kinase-Glo ATP depletion luminescence.
Assay [9] in a line: growth inhibition of DIPG glioma cells, dose response, cell-based, SU-DIPG-XIII, MIPE4.0, CellTiter-Glo, qHTS (AID 1347061; cut-off not given, nearly all actives have AC50 up to about 37 µM;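 note: cells exposed to compound for 48 hours before readout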). The following applies: SU-DIPG-XIII viability, CellTiter-Glo ATP luminescence. Background: ATP-based viability assays read luminescence as a measure of living cells.
The nature of assay [10]: growth inhibition of DIPG glioma cells, dose response, cell-based, JHH-DIPG-1, MIPE4.0, CellTiter-Glo, qHTS (AID 1347062; cut-off not given, nearly all actives have AC50 up to about 27 µM;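 note: cells exposed to compound for two days before readout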). The following applies: JHH-DIPG-1 viability, CellTiter-Glo ATP luminescence.
A short description of assay [11]: growth inhibition of DIPG glioma cells, dose response, cell-based, SU-DIPG-IV, MIPE4.0, CellTiter-Glo, qHTS (AID 1347063; cut-off not given, nearly all actives have AC50 up to about 30 µM;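 note: compound exposure lasted 48 hours before the viability readout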). To be noted: SU-DIPG-IV viability, CellTiter-Glo ATP luminescence.
Assay [12] is described as follows: growth inhibition of DIPG glioma cells, dose response, cell-based, SU-DIPG-XIII, MIPE5.0, CellTiter-Glo, qHTS (AID 1347064; cut-off not given, nearly all actives have AC50 up to about 23 µM;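 note: cells exposed to compound for 48 hours before the viability read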). To be noted: SU-DIPG-XIII viability, CellTiter-Glo ATP luminescence.
Assay [13] can be described thus: SU-DIPG-XXV glioma cell viability, MIPE5.0 library, qHTS (AID 1347068; cut-off not given, nearly all actives have IC50 up to about 30 µM;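 note: cells exposed to compound for 48 hours before viability readout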). On the technique in general: qHTS replaces the single test concentration by a dilution series.

A number with no mark means an inactive call. Records with an inconclusive call do not appear. For part of these data: Measured potencies and affinities stand elsewhere. Calls of active or inactive are those of the source. Unless noted, the rule behind the calls is not given here.

Protein kinase 7 (PK7), Plasmodium falciparum 3D7 (PF3D7_0213400), sequence (Q7YTF7 1-343): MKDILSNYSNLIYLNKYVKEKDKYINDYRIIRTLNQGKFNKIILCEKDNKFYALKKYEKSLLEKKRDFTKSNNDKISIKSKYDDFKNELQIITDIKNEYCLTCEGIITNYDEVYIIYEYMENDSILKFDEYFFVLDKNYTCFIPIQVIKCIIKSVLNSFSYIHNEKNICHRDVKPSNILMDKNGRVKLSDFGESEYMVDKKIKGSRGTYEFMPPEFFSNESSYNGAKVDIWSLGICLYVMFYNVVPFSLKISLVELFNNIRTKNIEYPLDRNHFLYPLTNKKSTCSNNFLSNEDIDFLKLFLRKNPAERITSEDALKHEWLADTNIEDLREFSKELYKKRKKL
L-lactate dehydrogenase (Plasmodium falciparum (isolate CDC / Honduras)), sequence (Q27743 whole entry, looked up): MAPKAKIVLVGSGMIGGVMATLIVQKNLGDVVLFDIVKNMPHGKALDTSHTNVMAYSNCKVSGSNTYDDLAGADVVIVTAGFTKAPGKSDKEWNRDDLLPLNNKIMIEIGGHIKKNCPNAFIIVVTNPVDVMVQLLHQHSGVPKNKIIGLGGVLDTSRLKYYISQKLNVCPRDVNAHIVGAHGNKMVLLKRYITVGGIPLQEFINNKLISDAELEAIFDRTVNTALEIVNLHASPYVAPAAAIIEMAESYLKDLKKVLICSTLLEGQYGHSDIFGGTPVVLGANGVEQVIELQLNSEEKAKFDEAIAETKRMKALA
Plasmodium falciparum protein kinase 6 (PK6, PF3D7_1337100), sequence (Q8IDW1 1-305): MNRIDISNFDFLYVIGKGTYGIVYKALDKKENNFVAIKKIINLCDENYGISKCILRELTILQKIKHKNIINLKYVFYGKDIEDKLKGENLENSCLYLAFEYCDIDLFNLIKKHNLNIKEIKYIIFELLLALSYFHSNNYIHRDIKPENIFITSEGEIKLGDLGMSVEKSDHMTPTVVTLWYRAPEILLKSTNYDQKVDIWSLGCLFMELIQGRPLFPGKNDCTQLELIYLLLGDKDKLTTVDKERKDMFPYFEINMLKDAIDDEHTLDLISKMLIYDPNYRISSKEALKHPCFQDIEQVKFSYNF
Calcium-dependent protein kinase 1 (Plasmodium falciparum (isolate 3D7)), sequence (P62344 whole entry, looked up): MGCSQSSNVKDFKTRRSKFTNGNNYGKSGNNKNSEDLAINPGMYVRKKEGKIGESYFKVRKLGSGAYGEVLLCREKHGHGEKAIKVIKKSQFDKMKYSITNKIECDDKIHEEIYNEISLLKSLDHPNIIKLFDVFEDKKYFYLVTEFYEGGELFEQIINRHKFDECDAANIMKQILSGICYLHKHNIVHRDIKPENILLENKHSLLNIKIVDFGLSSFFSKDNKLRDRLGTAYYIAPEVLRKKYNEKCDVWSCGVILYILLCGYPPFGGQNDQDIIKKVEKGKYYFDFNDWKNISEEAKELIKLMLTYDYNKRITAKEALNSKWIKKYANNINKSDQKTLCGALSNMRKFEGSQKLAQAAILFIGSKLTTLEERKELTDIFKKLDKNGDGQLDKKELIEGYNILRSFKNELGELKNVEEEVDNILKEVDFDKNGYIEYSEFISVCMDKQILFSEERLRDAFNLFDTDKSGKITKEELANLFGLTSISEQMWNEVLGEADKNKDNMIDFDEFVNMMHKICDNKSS
Calcium-dependent protein kinase 4 (Plasmodium falciparum (isolate 3D7)), sequence (Q8IBS5 whole entry, looked up): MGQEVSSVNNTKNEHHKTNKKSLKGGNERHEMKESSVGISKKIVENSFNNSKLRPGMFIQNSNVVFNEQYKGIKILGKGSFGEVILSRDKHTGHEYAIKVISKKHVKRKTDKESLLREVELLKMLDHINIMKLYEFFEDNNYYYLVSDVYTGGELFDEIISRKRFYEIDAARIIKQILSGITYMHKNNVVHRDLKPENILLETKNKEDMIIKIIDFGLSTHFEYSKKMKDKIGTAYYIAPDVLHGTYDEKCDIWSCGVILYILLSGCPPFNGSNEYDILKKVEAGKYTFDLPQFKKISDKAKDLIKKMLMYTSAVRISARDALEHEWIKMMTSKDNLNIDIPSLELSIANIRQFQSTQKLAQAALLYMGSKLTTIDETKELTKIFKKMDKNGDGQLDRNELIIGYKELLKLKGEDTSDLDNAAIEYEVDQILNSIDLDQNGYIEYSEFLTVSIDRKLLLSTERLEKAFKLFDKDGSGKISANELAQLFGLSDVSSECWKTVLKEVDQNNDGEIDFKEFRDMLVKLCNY

In the case of `CS(=O)(=O)Nc1cccc(-c2cnc3[nH]cc(-c4ccc(CN)cc4)c3c2)c1`, the growth inhibition in assay [1] was 95% (active); in [4], 98% (active). Further, the inhibition is 27% in assay [2] and 2% in assay [3]. For the same molecule, the outcome in assay [5], in assay [6] and in assay [7] was inactive.

As to `CCN(CC)CCNC(=O)c1ccc(Nc2ncc([N+](=O)[O-])c(Nc3ccccc3OC)n2)cc1`, the figures for the growth inhibition in [1] and in [4] were 58% (active) and 97% (active), respectively. The figures for the inhibition in [2] and in [3] were 59% (active) and -6%, respectively. Further, the outcome in assay [8], in [6] and in assay [7] was inactive.

With `CC(=O)Nc1ccc(Nc2ncc([N+](=O)[O-])c(Nc3ccccc3C(N)=O)n2)cc1`, the growth inhibition is 97% (active) in [1] and 98% (active) in assay [4]. In addition, the inhibition in assay [2] was 42%; in assay [3], 2%. Also, the outcome in [8], in [6] and in [7] was inactive.

For `NS(=O)(=O)c1cccc(Nc2nccc(-c3cnn4ncccc34)n2)c1`, the growth inhibition in assay [1] and in [4] was 89% (active) throughout. Also, the inhibition was 39% in [2] and 0% in assay [3]. Further, the outcome in assay [8], in assay [6] and in assay [7] was inactive.

For `CN(c1ccc(NC(=O)Nc2cc(C(C)(C)C)on2)cc1)c1ccnc(NCCN2CCOCC2)n1`, the values for the growth inhibition in [1] and in assay [4] were 18% and 95% (active), respectively. Also, the values for the inhibition in [2] and in assay [3] were 51% (active) and -5%, respectively. Further, the outcome in assay [8], in assay [6] and in assay [7] was inactive.

`Cn1cnc2c(Nc3ccncc3)nc(-c3ccc4c(c3)OCO4)nc21`: the values for the growth inhibition in assay [1] and in assay [4] were 2% and 96% (active), respectively. Besides, the inhibition in [2] was 19%; in [3] it was -1%. The outcome in assay [8], in assay [6] and in assay [7] was inactive.

Turning to `N#Cc1cnc(Nc2ccc(Oc3ccccc3)cc2)nc1Nc1cccc(S(N)(=O)=O)c1`, the growth inhibition was 86% (active) in assay [1] and 96% (active) in [4]. The inhibition is 74% (active) in assay [2] and 3% in assay [3]. The result in assay [8], in assay [6] and in assay [7] was inactive.

For `COc1c(CN2CCOCC2)cccc1-c1cc2c(-c3ccc(C(=O)O)c(C(C)C)c3)ccnc2[nH]1`, the growth inhibition in assay [1] is 90% (active); in [4], 98% (active). For the same molecule, the inhibition in assay [2] is 44%; in assay [3] it was -3%. The outcome in [8], in assay [6] and in assay [7] was inactive.

Take `CN(c1ccc2c(c1)nc(NCc1ccccc1)n2C)c1ccnc(Nc2ccc(CS(C)(=O)=O)cc2)n1`: the growth inhibition was 69% (active) in [1] and 94% (active) in assay [4]. In addition, the inhibition in assay [2] was 61% (active); in assay [3], 4%. Further, the outcome in assay [8], in assay [6] and in assay [7] was inactive.

Turning to `Oc1cc(-c2nc(-c3ccccc3)[nH]c2-c2ccncc2)ccc1Cl`, the growth inhibition in [1] was 91% (active); in assay [4], 96% (active). Also, the inhibition in assay [2] was 64% (active); in [3] it was -6%. Besides, the result in assay [5], in assay [6] and in [7] was inactive. Moreover, the AC50 in assay [9] was 16.6 µM (active); in assay [10], 13.2 µM (active); in assay [11] it was 2.35 µM (active); in assay [12], 9.34 µM (active). Also, the half-inhibitory concentration (IC50) in [13] was 23.5 µM (active).

Turning to `Oc1cc(-c2nc(C3(CNCc4ccc(Cl)cc4)CCCCC3)[nH]c2-c2ccncc2)ccc1Cl`, the growth inhibition is 99% (active) in assay [1] and 100% (active) in [4]. The inhibition in assay [2] was 35%; in [3], 2%. Also, the outcome in assay [5], in [6] and in assay [7] was inactive.

`CCN(CC)CCCNc1nccc(N(C)c2ccc(NC(=O)Nc3cc(C(F)(F)F)ccc3F)cc2)n1`: the growth inhibition in assay [1] was 19%; in assay [4], 94% (active). Besides, the inhibition in assay [2] was 96% (active); in assay [3], -6%. For the same molecule, the result in assay [8], in [6] and in [7] was inactive.

Take `O=C(Nc1cccc(-c2nn3ccccc3c2-c2ccnc(Nc3ccc(-c4ccn[nH]4)cc3)n2)c1)c1c(F)cccc1F`: the outcome in assay [5] and in [6] was inactive.

On to `CCNC(=O)Nc1ccc(N(C)c2ccnc(Nc3ccc(CS(C)(=O)=O)cc3)n2)cc1`, for which the growth inhibition is 99% (active) in assay [1] and 101% (active) in [4]. For the same molecule, the inhibition is -5% in assay [2] and 2% in assay [3]. Also, the outcome in assay [8], in assay [6] and in [7] was inactive.

With `CN(c1ccc(NC(=O)Nc2cccc(Cl)c2)cc1)c1ccnc(N)n1`, the growth inhibition was 40% in assay [1] and 100% (active) in assay [4]. For the same molecule, the inhibition in [2] is 75% (active); in [3], -1%. For the same molecule, the result in assay [8], in assay [6] and in [7] was inactive.

`CC(C)(C)CNCC(C)(C)c1nc(-c2ccc(Cl)c(O)c2)c(-c2ccncc2)[nH]1`: the growth inhibition is 98% (active) in assay [1] and 101% (active) in assay [4]. Moreover, the inhibition is 42% in assay [2] and 5% in [3]. The outcome in assay [5], in [6] and in assay [7] was inactive.

Consider `N=C(N)c1ccc(Nc2nccc(Nc3nc(-c4ccccc4)cs3)n2)cc1`, for which the growth inhibition in assay [1] was 75% (active); in [4], 96% (active). Also, the figures for the inhibition in [2] and in [3] were 13% and -8%, respectively. The outcome in assay [8], in assay [6] and in assay [7] was inactive.

For the molecule `CN1CCN(Cc2ccc(-c3ccc4c(Nc5cc(O)c(Cl)cc5F)ccnc4c3)o2)CC1`, the growth inhibition in [1] is 99% (active); in assay [4], 100% (active). The inhibition was 2% in [2] and -4% in assay [3]. The result in [5], in [6] and in [7] was inactive.

In the case of `CN1CCN(Cc2ccc(-c3ccc4c(Nc5ccc(Cl)cc5F)ccnc4c3)o2)CC1`, the growth inhibition is 100% (active) in [1] and 102% (active) in assay [4]. Also, the inhibition was 47% in [2] and -3% in assay [3]. In addition, the result in assay [5], in [6] and in [7] was inactive.

Turning to `Nc1ncc(-c2cccc(F)c2)cc1-c1nc2ccc(F)cc2[nH]1`, the growth inhibition in [1] is 88% (active); in [4] it was 100% (active). The inhibition was 54% (active) in assay [2] and -3% in [3]. The outcome in assay [8], in assay [6] and in [7] was inactive.

In the case of `COc1cccc(-n2ncc3c(N/N=C/c4ccc(CN(C)CCN(C)C)cc4)ncnc32)c1`, the growth inhibition in [1] is 91% (active); in assay [4], 100% (active). For the same molecule, the inhibition was 29% in [2] and -2% in [3]. Besides, the result in assay [8], in [6] and in [7] was inactive.

A word on the inhibition: it is the relative decrease from the control value, in per cent. The AC50 is the concentration giving half of the maximal activity seen. One may read the IC50 as the midpoint of a concentration-inhibition curve.
